# Source: PubChem BioAssay
# In the library only some 2.4% were active in any assay of this set; here they are far more common.
# TDP1 block = TDP1 (human) enzyme inhibition | Q9NUW8 | recombinant TDP1, AlphaScreen DNA substrate cleavage | Potency, µM (series often up to 130 µM), most hits filed as inhibitors | 350,000 compounds, 0.28% hits | AID 485290; note: nearly all actives have a fitted effect of over 40% in size
#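 Signal: AlphaScreen proximity between streptavidin donor and anti-FITC acceptor beads on intact substrate. Reaction: Tdp1 1 nM, substrate 15 nM final, 5 min RT after 15 min compound preincubation.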
# POLK inh = inhibitors of human DNA polymerase kappa | purified Pol kappa, fluorescent DNA synthesis assay, 10 min | Potency, µM (doses to about 107 µM), most hits filed as inhibitors | 400,000 compounds, 0.53% hits | AID 588579
#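 50 nM final substrate added after 15 min RT preincubation of 10 nM Pol kappa with compound; fluorescence read at 0 and 10 min.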
# FEN1 inhibitor = human FEN1 inhibition. P39748. Recombinant FEN1 flap cleavage, fluorescence, 15 min. Potency, µM (top dose mostly 114 µM), usual class: inhibitors. 390,000 compounds, 0.35% hits. AID 588795; note: nearly all actives have a fitted effect of over 65% in size
#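 FEN1 at 10 nM preincubated with compounds 15 min at room temperature, then flap DNA substrate added at 50 nM final. Signal read at 0 and 15 min; concentration-response fitted with four-parameter Hill equation.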
# POLB inh = inhibitors of human DNA polymerase beta. P06746. Potency, µM (highest dose often 114 µM), actives largely listed as inhibitors. Pol beta primer extension/strand displacement, fluorescence kinetic. 340,000 compounds, 1.3% hits
#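 Pol beta (10 nM) was preincubated with compound for 15 min at room temperature. The reaction was then started with 50 nM substrate and read immediately and after a further 10 min at room temperature.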
# Pol iota inh = blocks human DNA polymerase iota activity | Q9UNA4 | Pol iota fluorescent replication assay, 10 min | Potency, µM (top dose mostly 115 µM), hits mostly inhibitors | 390,000 compounds, 1% hits | AID 588590
#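 Pol iota at 10 nM preincubated 15 min with compounds at room temperature; reaction started with fluorescent substrate, 50 nM final. Fluorescence read kinetically at 0 and 10 min; buffer-only wells as negative control.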
# Pol eta inh = DNA polymerase eta (human) inhibition; Q9Y253; recombinant Pol eta, fluorescent DNA replication assay; Potency, µM (titrated, usually from 114 µM), hits mostly inhibitors; 390,000 compounds, 1.2% hits; AID 588591
#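 Fluorescent replication assay: 50 nM final substrate added after a 15 min room-temperature compound preincubation with 10 nM enzyme. Signal taken at 0 min and again at 10 min.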
# Numbers stand for hits; – = inactive; ? = inconclusive; · = no result shown; [ ] = another dose, or the depositor's remark. Calls come from the whole dose curve; as a rule, active = well fitted curve in the direction sought with a large enough effect; inconclusive = small, poorly fitted or top-dose-only effect, or another doubt; inactive = no such curve, though single readings can be large; an effect the other way counts as inactive or inconclusive.
SMILES,TDP1 block,POLK inh,FEN1 inhibitor,POLB inh,Pol iota inh,Pol eta inh
O=C(O)c1ccccc1-c1ccc(/C=c2\sc3nc4cc(Br)cnc4n3c2=O)o1,7.9µM,3.5µM,10µM,?,?,1.3µM
Cc1ccccc1-c1nnnn1C1CCS(=O)(=O)C1 (stereo not given),–,–,–,–,–,–
c1coc(CNc2ncnc3c2nc2n3CCCC2)c1,·,–,–,·,–,·
CCCCNS(=O)(=O)c1ccc2nc(SCC(=O)c3ccc(C#N)cc3)[nH]c2c1,–,–,?,40µM,–,?
CCc1ccc(Nc2nc3c(S(=O)(=O)c4ccc(C)cc4)nnn3c3ccsc23)cc1,–,–,–,–,–,–
COCCNC(=O)C(=O)N/N=C/c1cccs1,–,–,?,–,–,–
C/C(=N\NC(=O)Cc1cc(=O)[nH][nH]1)c1cccc([N+](=O)[O-])c1,–,–,–,–,7.1µM,–
COc1ccc(CN(C)CC(=O)Nc2c(C)cccc2C)c(OC)c1,–,–,–,–,–,–
Cc1cc(=O)oc2cc(OCc3ccc(C(=O)N4CCN(c5ccccc5)CC4)cc3)ccc12,–,–,–,11.2µM,–,–
O=C1c2cccnc2C(Nc2ccccc2)N1Cc1ccco1 (stereo not given),–,–,–,–,13µM,–
O=C(COc1ccccc1)Nc1sc2c(c1C(=O)Nc1ccccc1)CCCCC2,·,?,–,17.8µM,?,79.4µM
CCOc1ccc(NC(=O)NNC(=O)c2ccc(CC)s2)cc1,–,–,–,79.4µM,?,–
N[C@H]1CCN(O)C1=O,–,–,·,·,·,·
CC[C@]12c3[nH]c4ccc(Cl)cc4c3CCN1C(=O)[C@@H](CC(=O)NCCCn1ccnc1)C[C@@H]2C(=O)N1CCN(C(=O)C2CC2)CC1,–,–,–,·,89.1µM,–
Cc1cc(C)cc(NC(=O)CSc2nc3c(cnn3-c3ccc(F)cc3)c(=O)[nH]2)c1,–,–,–,–,–,–
O=C(Nc1nnc(-c2ccccc2)o1)c1cccc(N2C(=O)CCC2=O)c1,–,–,–,–,–,–
Oc1ccccc1C1C=C(c2ccc3c(c2)OCO3)NC(c2cccc(Cl)c2)N1 (stereo not given),–,–,–,·,?,·
O=C(O)c1cc(-c2ccco2)[nH]n1,–,–,–,28.2µM,–,?
O=C(CSc1ncn(-c2ccccc2)n1)Nc1nc2ccccc2s1,–,–,–,–,–,–
COC(=O)[C@@H]1N2C(=O)[C@@H](NC(=O)C(C)Oc3ccccc3)[C@H]2SC1(C)C (stereo not given in full),·,–,–,·,–,·
CC(C)ON([C@@H](C(=O)NO)C(C)C)S(=O)(=O)c1ccc(-c2ccccc2)cc1,·,–,·,·,·,·
O=C(Cn1c(=O)n(Cc2ccccc2)c(=O)c2oc3ccccc3c21)Nc1ccc(Cl)cc1,–,–,–,–,–,–
O=C(OCc1nnc(-c2ccc([N+](=O)[O-])cc2)o1)C1CC(=O)N(CCc2ccccc2)C1 (stereo not given),–,–,–,·,79.4µM,?
N#C/C(=C\c1ccc(OCc2ccc(C(=O)O)cc2)cc1)C(=O)N1CCOCC1,·,–,–,–,?,28µM
CNc1ccc(-c2nc3ccccc3s2)cc1,–,–,·,·,·,·
SMILES,TDP1 block,POLK inh,FEN1 inhibitor,POLB inh,Pol iota inh,Pol eta inh
O=C1/C(=C\c2ccc(-c3ccccc3[N+](=O)[O-])o2)C(c2ccccc2)=NN1c1ccccc1,–,–,–,–,10µM,50.1µM
COc1ccc(-c2cc3nc4ccccc4n3c(N)c2C#N)cc1,–,–,–,3.98µM,–,–
COc1ccc(CCNC(=O)Cn2c(=O)cc(C(F)(F)F)c3c(C)nn(C)c32)cc1OC,–,–,–,–,–,–
CSc1nc(C)c2c(n1)N(c1ccc(F)cc1)CC2,–,–,–,–,–,–
COc1ccc(/C=C2/SC(=O)N(CCC(=O)Nc3ccc(C)cc3)C2=O)cc1OC,–,·,·,–,·,·
Cc1no[n+]([O-])c1COc1cccc(/C=N/Nc2nncn2N)c1,–,–,–,?,20µM,–
Nc1nc(N)c2c(OCc3ccc(C(F)(F)F)cc3)cccc2n1,·,–,–,·,–,·
COc1ccccc1N1CCN(S(=O)(=O)c2ccc3c(c2)NC(=O)C(C)S3)CC1 (stereo not given),–,–,–,–,?,–
Cc1ccc(-n2nc(-c3ccco3)cc2C(=O)O)cc1,·,?,–,?,17.8µM,14.1µM
COc1ccc(N=Cc2cc(Cc3ccccc3Cl)cc([N+](=O)[O-])c2O)cc1OC,–,–,–,–,?,28.2µM
